Screening data deposited in PubChem by National Center for Advancing Translational Sciences (NCATS).
TDP1 cell noCPT: qHTS for Inhibitors of human tyrosyl-DNA phosphodiesterase 1 (TDP1): qHTS in cells in absence of CPT | 15% of 420,000 active | Potency, µM (doses to about 46.2 µM), for the others: top-dose activity change, negative = growth inhibition, usual class: inhibitors | DT40 Tdp1-/- hTDP1 cells, no CPT, ATP luminescence, 48 h; note: potency is the fitted concentration of half-maximal effect; nearly all actives have a fitted effect of over 55% in size
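Readout: luminescence from CellTiter-Glo after 30 min in the dark at RT. Cells: DT40 Tdp1-/- with stable hTDP1, 400/well. Exposure: compounds alone, ≥48 hr, 37 °C.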
IL-1B inflam inh: qHTS for Inhibitors of Inflammasome Signaling: IL-1-beta AlphaLISA Primary Screen; THP-1 LPS/ATP IL-1B secretion, AlphaLISA, 16 h; hits give low values; activity change, % at 57.5 µM; 4.7% of 360,000 active; in the data active = activity change below about -50%; inconclusive = mostly about -30% to -49%
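THP-1 cells pretreated 1 hr with compounds (up to 57.5 uM final), then stimulated with LPS (250 ng/mL final) plus ATP (1.25 mM final); secreted IL-1B measured by AlphaLISA after 16 hr, decreased signal indicating inhibition.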
Six1-Eya2 blk: qHTS Assay for Inhibitors of the Six1/Eya2 Interaction; Homeobox protein SIX1 (Homo sapiens) + Protein phosphatase EYA2 (Homo sapiens), …; 0.56% of 360,000 active; AID 651725, 2012; activity change, % (no concentration beside the values); AlphaScreen GST-Six1/His-Eya2 binding, biochemical; hits give low values; in the data active = activity change below about -65%; inconclusive = mostly about -30% to -63%
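Compounds are tested against tagged Six1 and Eya2 proteins bridged by glutathione donor and nickel acceptor beads; after a one-hour incubation at 37 °C without light, AlphaScreen emission is recorded.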
CtBP-E1A inh: qHTS Assay for Inhibitors of the CtBP/E1A Interaction. AlphaScreen GST-E1A/His-CtBP binding, 1536-well; hits give low values. activity change, % (no concentration beside the values). 0.49% of 340,000 active; in the data active = activity change below about -65%; inconclusive = mostly about -30% to -63%
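Protein mix (5X: 125 nM each GST-E1A, His-CtBP) was incubated with pinned compound 2 h at 37 deg C in dark, in 50 mM Tris pH 8.0 buffer with 300 mM NaCl. Glutathione donor and nickel acceptor beads followed; AlphaScreen signal read after 1 h.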
TDP1 block: qHTS Assay for Inhibitors of Tyrosyl-DNA Phosphodiesterase (TDP1). 0.28% of 350,000 active. Potency, µM (series often up to 130 µM), inactives show at the top dose activity change, negative = inhibition, most hits filed as inhibitors. recombinant TDP1, AlphaScreen DNA substrate cleavage; note: potency is the fitted concentration of half-maximal effect; nearly all actives have a fitted effect of over 40% in size
Target sequence (Q9NUW8 whole entry, looked up): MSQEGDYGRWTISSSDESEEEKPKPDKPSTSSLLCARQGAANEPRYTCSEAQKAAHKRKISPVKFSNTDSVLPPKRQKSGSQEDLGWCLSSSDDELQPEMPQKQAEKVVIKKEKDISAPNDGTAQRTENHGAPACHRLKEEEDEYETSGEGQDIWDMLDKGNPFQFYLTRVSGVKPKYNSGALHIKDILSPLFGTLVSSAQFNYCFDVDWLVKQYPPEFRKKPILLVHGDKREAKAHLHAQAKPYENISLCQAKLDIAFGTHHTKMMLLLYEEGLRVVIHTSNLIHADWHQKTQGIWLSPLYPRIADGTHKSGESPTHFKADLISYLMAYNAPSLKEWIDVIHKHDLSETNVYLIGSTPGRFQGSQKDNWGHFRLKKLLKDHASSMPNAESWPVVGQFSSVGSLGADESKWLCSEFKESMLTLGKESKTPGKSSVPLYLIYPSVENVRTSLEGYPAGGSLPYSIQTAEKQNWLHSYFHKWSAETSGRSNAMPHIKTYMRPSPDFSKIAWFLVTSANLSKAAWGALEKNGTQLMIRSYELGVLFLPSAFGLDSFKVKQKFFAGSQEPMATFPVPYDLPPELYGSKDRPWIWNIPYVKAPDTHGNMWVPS
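Enzyme-compound mixtures sat 15 min at room temperature, followed by a 5 min reaction with 15 nM final substrate and 10 min with AlphaScreen beads. Recombinant human Tdp1 was used at 1 nM final.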
TDP1 cell CPT: qHTS for Inhibitors of human tyrosyl-DNA phosphodiesterase 1 (TDP1): qHTS in cells in presence of CPT | chicken DT40 Tdp1-/-;hTDP1 cells + 20 nM CPT, ATP luminescence, 48 h | Potency, µM (highest dose often 46.2 µM), without a hit: at the top dose activity change, negative = growth inhibition, hits mostly inhibitors | 12% of 420,000 active; note: potency is the fitted concentration of half-maximal effect; nearly all actives have a fitted effect of over 55% in size
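Cell growth measured by CellTiter-Glo luminescence after a minimum 48 h, 37 C compound exposure with 20 nM CPT in Tdp1-knockout DT40 cells stably expressing hTDP1, seeded 400/well; qHTS titration format.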
The depositor's hits bear a star; ? = inconclusive; . = no result shown; [ ] = another dose, or the depositor's remark. In the library only some 18% were active in any assay of this set; here they are far more common. Unless noted, calls come from the whole dose curve; as a rule, active = well fitted curve in the direction sought with a large enough effect; inconclusive = small, poorly fitted or top-dose-only effect, or another doubt; inactive = no such curve, though single readings can be large; an effect the other way counts as inactive or inconclusive. % is set by controls: 0 for no effect and ±100 for the full control effect.

SMILES	TDP1 cell noCPT	IL-1B inflam inh	Six1-Eya2 blk	CtBP-E1A inh	TDP1 block	TDP1 cell CPT
O=C(COC(=O)Cc1ccc(-c2ccccc2)cc1)NCc1ccc(F)cc1	?	-1	15	2	0%	6.5µM*
CC1=NN(c2ccccc2)C(=O)/C1=C/C=C/c1ccccc1	2.6µM*	-129*	-5	-16	13%	-76%
Cc1ccc(NC(=O)CCC(=O)N2Cc3ccccc3Oc3ncccc32)c(C)c1	?	.	.	.	3%	?
CCC(=O)c1cc(F)c(N2CCN(C(=O)c3ccco3)CC2)cc1C	29µM*	21	4	-5	4%	?
Cc1ccc(-n2nnnc2SCn2nnc3ccccc3c2=O)cc1	13µM*	-5	-16	2	2%	?
CCn1nc(C)c(NC(=O)CC23CC4CC(CC(C4)C2)C3)c1C	21µM*	47	8	18	-3%	?
Nc1nc2c(c(=O)[nH]1)C(c1ccccc1)C1=C(N2)c2ccccc2C1=O (stereo not given)	-18%	14	?	.	.	-21%
NS(=O)(=O)c1ccc(CCNC(=O)CCc2ccccc2)cc1	8%	10	0	5	.	8%
CSc1nc2sc(-c3ccccc3)cc2c(=O)n1N	?	16	1	6	3%	?
CC(C)(C)C(=O)Nc1cccc(C(=O)c2cccc(NC(=O)C(C)(C)C)c2)c1	8.2µM*	-1	-1	1	3%	?
CCc1ccc(-c2cc(C(=O)N/N=C/c3ccco3)[nH]n2)cc1	?	-10	-6	-22	0%	-22%
COc1ccc(-c2cc(Cl)cc3c(=O)c4ccccc4n(C)c23)cc1F	21µM*	-12	20	32	.	18µM*
O=C(c1cc2ccccc2o1)N1CCN(C/C=C/c2ccccc2)CC1	?	-55*	-14	-8	5%[56.1 µM]	15µM*
CCOC(=O)c1ccc(NC(=O)Nc2cc(C)cc(C)n2)cc1	.	.	.	.	0%	.
CCN(CC)CCCn1c2c(c(SCC(=O)Nc3ccc4c(c3)OCCO4)nc1=O)CCC2	-25%	?	0	6	1%[0.505 µM]	?
Clc1ccc(C2=Nn3c(Cn4nnc5ccccc54)nnc3SC2)cc1	-26%	-53*	-4	-4	4%	-27%
CN1CCCN(S(=O)(=O)c2ccccc2)c2nc3ccccc3nc21	-30%	-9	45	-19	6%[0.505 µM]	1%
C/C(=N\NC(=O)c1cc(C)nc2ccccc12)c1ccccn1	0.73µM*	143	-89*	-92*	-2%[56.1 µM]	1.5µM*
CC1(C)CC2CC(C)(CN2C(=O)COC(=O)c2cccnc2Cl)C1 (stereo not given)	-1%	0	-3	-3	0%	-5%
Cn1c(=O)c2sccc2n2c(CCCC(=O)Nc3ccc(Oc4ccccc4)cc3)nnc12	16µM*	.	.	.	3%	?
Cc1cccc(-n2c(-c3ccoc3C)n[nH]c2=S)c1	?	17	-3	-3	-3%	-2%
O=C(NCC(c1ccco1)N1CCCC1)c1cc2cc(Cl)ccc2o1 (stereo not given)	?	-26	-4	-16	3%	18µM*
CCc1ccc(OCC(=O)Nc2nnc(-c3ccco3)s2)cc1	20%	6	2	-1	-17%	3%
CC(=O)c1ccc(-c2cnc3c(NC=O)cc(-c4cnn(C)c4)cn23)cc1	23µM*	?	-14	-12	.	18µM*
CCOCCC(=O)Nc1ccc2c(c1)c(=O)n(C)n2-c1ccccc1F	-21%	-1	-2	2	.	-27%
SMILES	TDP1 cell noCPT	IL-1B inflam inh	Six1-Eya2 blk	CtBP-E1A inh	TDP1 block	TDP1 cell CPT
CSc1cccc(CN2CCC(Oc3ccc(C(=O)N4CCCCC4)cc3)CC2)c1	-25%	-88*	-21	?	8%	?
COc1cc(SC)ccc1C(=O)Nc1nc2ccccc2[nH]1	2.1µM*	47	-2	1	6%	3.7µM*
COC(=O)c1c(NC(=O)CC2SC(N)=NC2=O)sc2c1CCC(C(C)(C)C)C2 (stereo not given)	?	-53*	-4	-8	3%	?
CCN(CC)CCNC(=O)c1cnn(-c2ncc3c(n2)-c2ccc(OC)cc2CC3)c1C	-17%	.	.	.	.	18%[9.04 µM]
CCc1c(C)nc2ncnn2c1Nc1ccc(C)c(C)c1	?	7	-3	0	-2%	23µM*
Cc1ccc(-c2cccc(C3CC=CC4C3C(=O)N(Cc3ccccc3)C4c3ccc(C(F)(F)F)cc3)c2)cc1 (stereo not given)	13µM*	47	-9	0	6%	13µM*
Cc1[nH]c(SCC(=O)Nc2cc(C(N)=O)cc(C(N)=O)c2)nc1Cc1ccccc1	-8%	24	-27	-24	2%	12%
O=C(Cn1c(=O)n2nc(-c3cccc(F)c3)nc2c2ccccc21)NCc1ccc(Cl)cc1	-4%	.	.	.	0%	-2%
O=C(CN1CCCCC1)Nc1cccc(Oc2ccccc2)c1	?	?	0	0	10%	?
CCc1ccc(S(=O)(=O)Nc2cccc(-c3ccc4nnc(C)n4n3)c2)s1	16µM*	49	-8	0	-11%	23µM*
COC(=O)N1C(=O)[C@@](c2ccc(OC)cc2)(C(C)C)N1C(=O)OC	?	-101*	-2	-21	.	?
O=C(NNC(=O)C1CC1)Nc1ccc(Cl)cc1	-4%	-25	-1	-19	3%	-7%
CN(C)C(=O)c1ccc(=O)n(Cc2ccc(Cl)cc2Cl)c1	-3%	38	1	12	.	8%
Cc1ccc(OCCn2ccnc2)c([N+](=O)[O-])c1	-1%	0	0	9	-5%	-18%
O=C(c1ccc(-c2ccc([N+](=O)[O-])cc2)o1)N1CCN(S(=O)(=O)c2cccs2)CC1	3.7µM*	-7	-7	-4	-12%	16µM*
